Experimental findings from PubChem BioAssay are described below.

SMILES strings stand for the structures. Calls of active or inactive are those of the source.

The target of experiment [1] is Albumin (Bos taurus) (UniProt P02769). Nature of the experiment: compounds binding labelled BSA control protein – biochemical, small-molecule microarray, Alexa647 label, 635/667 nm fluorescence, artefact control for SMM control protein annotation, profiling panel (AID 1118).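 Also: score merges 667 nm emission intensity and signal-to-noise per printed compound spot.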 The following applies: BSA-A647 binding, fluorescence 635 nm, higher = more signal.
Experiment [2] can be described thus: probe aXIP binding to arrayed compounds – biochemical, NeuroSMM set, 635/667 nm fluorescence, primary screen (AID 1119).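 Also: probe is the protein aXip251-270 applied at 1 µg/mL to compound-printed slides; binding of probe to printed compounds measured as 667 nm fluorescence plus signal to noise.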 The following applies: small-molecule microarray, higher = more signal, called active from +8 up or from −8 down.
Experiment [3] can be described thus: probe aNOTCH3 binding on compound microarray – biochemical, small-molecule microarray, 635/667 nm fluorescence, primary screen (AID 1120).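 Also: probe is a biotin-tagged antibody raised against NOTCH3 rather than NOTCH3 protein; score merges spot fluorescence near 667 nm with spot signal to noise.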 The settings on record: higher = more signal.
Experiment [4] is described as follows: probe aNOTCH2 binding on compound microarray – biochemical, small-molecule microarray, 635/667 nm fluorescence, primary screen (AID 1121).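 Also: score merges feature fluorescence read at 667 nm with its signal to noise.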 The following applies: higher = more signal.
Experiment [5] addresses Carbonic anhydrase 2 (Homo sapiens) (UniProt P00918). The experiment in a line: compounds binding carbonic anhydrase 2 – biochemical, small-molecule microarray, Alexa647-labelled CAII, profiling panel (AID 1122). The following applies: CAII-A647 binding fluorescence, higher = more signal.
The nature of experiment [6]: COS7 lysate on small-molecule microarray, probe aHis, 635 nm (AID 1123).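 Also: z-score combines 667nm fluorescence intensity with signal-to-noise per printed compound spot.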 The following applies: COS7 cell lysate, fluorescence, higher = more signal.
Experiment [7] can be described thus: probe aLAP1 signal on lysate-treated microarray – cell lysate, small-molecule microarray, COS7 lysate, primary screen (AID 1124).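 Also: lysate comes from COS7 cells expressing LAP1 and is applied at 0.3 µg/mL; score merges spot fluorescence near 667 nm with signal-to-noise over triplicate slides.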 The following applies: probe aLAP1, fluorescence, higher = more signal.
Experiment [8] has as its system Sam68 (KHDRBS1). Nature of the experiment: compounds binding KHDRBS1 protein – biochemical, small-molecule microarray, 635 nm fluorescence, primary screen (AID 1125).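 Also: score merges 667 nm channel intensity with signal to noise over triplicate slides.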 The settings on record: higher = more signal.
Experiment [9] deals with Chordin-like protein 2 (CHRDL2). Nature of the experiment: compounds binding chordin-like 2 – biochemical, small-molecule microarray, 635 nm fluorescence, primary screen (AID 1126).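 Also: printed compound slides probed with Chrdl2 protein at 4 µg/mL for 1 h at 4 C; score merges 667 nm emission intensity with signal to noise over three replicate slides.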 The following applies: fluorescence 635 nm, higher = more signal.
Experiment [10] addresses Concanavalin-A (Canavalia ensiformis) (UniProt P02866). Nature of the experiment: compounds binding concanavalin A lectin – biochemical, small-molecule microarray, Alexa647 label, 635 nm, artefact control for SMM control protein annotation, primary screen (AID 1127).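 Also: z combines 667 nm emission intensity with signal-to-noise across three replicate slides.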 The following applies: ConA-A647 binding fluorescence, higher = more signal.

Sequence of Albumin (Bos taurus) (P02769 whole entry, looked up): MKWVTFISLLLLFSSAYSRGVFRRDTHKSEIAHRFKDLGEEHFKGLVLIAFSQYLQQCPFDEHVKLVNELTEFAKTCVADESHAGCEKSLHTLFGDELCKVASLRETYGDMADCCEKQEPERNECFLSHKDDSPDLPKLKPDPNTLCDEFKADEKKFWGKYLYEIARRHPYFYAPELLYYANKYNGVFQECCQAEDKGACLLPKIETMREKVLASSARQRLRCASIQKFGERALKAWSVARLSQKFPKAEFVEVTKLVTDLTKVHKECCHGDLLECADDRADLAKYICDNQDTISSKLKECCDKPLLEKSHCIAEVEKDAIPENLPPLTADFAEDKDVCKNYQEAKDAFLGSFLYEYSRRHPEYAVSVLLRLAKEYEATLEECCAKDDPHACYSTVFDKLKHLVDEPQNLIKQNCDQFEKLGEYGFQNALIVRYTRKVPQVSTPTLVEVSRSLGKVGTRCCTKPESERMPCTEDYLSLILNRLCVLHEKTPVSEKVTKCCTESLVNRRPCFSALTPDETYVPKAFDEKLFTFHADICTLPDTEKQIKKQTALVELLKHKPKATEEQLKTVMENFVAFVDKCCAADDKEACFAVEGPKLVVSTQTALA
Sequence of Concanavalin-A (Canavalia ensiformis) (P02866 whole entry, looked up): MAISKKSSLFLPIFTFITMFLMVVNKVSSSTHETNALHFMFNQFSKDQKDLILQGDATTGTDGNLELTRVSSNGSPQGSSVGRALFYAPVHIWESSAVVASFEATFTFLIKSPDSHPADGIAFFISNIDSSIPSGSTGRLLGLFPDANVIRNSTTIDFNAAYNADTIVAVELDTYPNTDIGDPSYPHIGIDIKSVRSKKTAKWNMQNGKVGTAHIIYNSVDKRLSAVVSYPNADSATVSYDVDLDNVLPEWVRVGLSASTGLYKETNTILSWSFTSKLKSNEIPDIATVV

Consider `CC(C)C[C@@H]1NC(=O)[C@@H]2C[C@H](C(=O)NCCCCCC[N+](C)(C)C)[C@H](c3cccc(OCCO)c3)N2C1=O`, for which the composite z-score is -0.391 in experiment [1]; -0.0311 in experiment [3]; -0.128 in experiment [4]; 0.511 in experiment [5]; 2.37 in experiment [6]; 0.241 in experiment [7]. In addition, the composite z-score in [8] was 0.584; in experiment [9], 0.562; in experiment [10], 0.644. Further, in [2], the composite Z-score was 0.0931 (inactive).

Take `C=C(/C(=C/C[C@H](OC(=O)c1ccncc1)c1cccc(OCCO)c1)c1cnc2ccccc2c1)C(C)C`: the composite z-score is -0.134 in experiment [1]; 0.0306 in [3]; -0.0264 in [4]; 0.942 in experiment [5]; 0.301 in experiment [6]; 1.04 in experiment [7]. Moreover, the composite z-score in [8] came out at 1.23; in experiment [9], 1.33; in [10], 0.898. In addition, the composite Z-score in [2] is -1.19 (inactive).

Regarding `COc1ccc([Si](C)(C)[C@@H]2[C@@H](CC(=O)N3Cc4ccccc4C[C@H]3CO)O[C@]3(C(=O)N(c4ccccc4)c4ccccc43)[C@H]2C)cc1`, the composite z-score in experiment [1] is -0.104; in experiment [3] it was 0.146; in experiment [4], 0.0018; in [5], 0.429; in experiment [6], 1.21; in [7], 0.339. Besides, the composite z-score in experiment [8] came to 1.3; in experiment [9] it was 0.943; in [10] it was 0.869. The composite Z-score in [2] was 8.06 (active).

In the case of `C=C(CCCC)C(=O)CC[C@H](OC(C)=O)c1ccc(OCCO)cc1`, the composite z-score is 0.551 in experiment [1]; -0.292 in experiment [3]; -0.181 in experiment [4]; -0.43 in [5]; -0.543 in experiment [6]; -0.52 in [7]. The composite z-score was -0.578 in experiment [8], -0.858 in experiment [9] and 0.924 in experiment [10]. The composite Z-score in experiment [2] was 0.517 (inactive).

With `CC(C)CCC[C@@H](C)[C@H]1CC[C@@]2(C)C3=C(CC[C@]12C)[C@@]1(C)CC[C@H](OC(=O)c2ccccc2)C(C)(C)C1CC3` (stereo not given in full), the composite z-score is 0.181 in [1]; -0.0074 in experiment [3]; -0.181 in experiment [4]; -0.103 in experiment [5]; 0.275 in experiment [6]; -0.0606 in [7]. Further, the figures for the composite z-score in experiment [8], in experiment [9] and in experiment [10] were 0.248, 0.418 and 0.115, respectively. Moreover, the composite Z-score in experiment [2] was 0.115 (inactive).

`COCCOC(=O)N1C(=O)[C@@]2(c3cc(C#CCC(C(=O)OC)C(=O)OC)ccc31)[C@H](c1ccc(OCCO)cc1)N1[C@H](c3ccccc3)[C@H](c3ccccc3)OC(=O)[C@H]1[C@@H]2C(=O)Nc1nc2ccccc2s1`: the composite z-score is -0.86 in experiment [1]; -0.0077 in experiment [3]; 0.15 in experiment [4]; 0.405 in experiment [5]; 0.221 in experiment [6]; -0.157 in experiment [7]. Further, the composite z-score in [8] stood at 1.31; in experiment [9], 0.219; in experiment [10], 1.11. Besides, the composite Z-score in experiment [2] was 0.575 (inactive).

Turning to `Cc1ccc(F)cc1S(=O)(=O)N[C@@H]1CCN(Cc2cccc3[nH]ccc23)C1`, the composite z-score in experiment [1] is -0.864; in experiment [3], 0.0749; in experiment [4], -0.154; in experiment [5], 0.708; in experiment [6], -0.339; in [7], 0.136. For the same molecule, the results for the composite z-score in experiment [8], in experiment [9] and in experiment [10] were 0.289, 1.23 and 0.249, respectively. In addition, in experiment [2], the composite Z-score is -1.15 (inactive).

Take `CN(C)CCCNC(=O)[C@@H]1c2ccccc2C(=O)N(C2CCCCC2)[C@H]1c1ccc(CO)cc1`: the composite z-score in experiment [1] is -0.706; in experiment [3] it was 0.303; in [4], -0.0891; in experiment [5], 0.672; in experiment [6] it was 1.38; in experiment [7], 0.337. The figures for the composite z-score in experiment [8], in [9] and in [10] were 1.29, 1.06 and 1.08, respectively. In addition, in experiment [2], the composite Z-score was 0.245 (inactive).

On to `[N-]=[N+]=Nc1ccccc1C[C@]1(C(=O)O)N=C(c2ccc(OCCCO)cc2)O[C@H]1c1ccccc1`, for which the composite z-score in experiment [1] is 0.784; in experiment [3], -0.0316; in [4], -0.121; in [5], 0.601; in experiment [6], 2.58; in experiment [7] it was 0.266. Besides, the figures for the composite z-score in experiment [8], in experiment [9] and in [10] were 0.822, -1.09 and 0.552, respectively. In experiment [2], the composite Z-score is 0.0778 (inactive).

In the case of `C=CC[C@H](OC(=O)Nc1ccc(SC)cc1)c1ccc(OCCO)cc1`, the composite z-score in experiment [1] was -0.0497; in experiment [3], -0.0321; in experiment [4], -0.0996; in experiment [5], 0.655; in [6], -0.365; in experiment [7], 0.656. For the same molecule, the composite z-score in [8] is -1.12; in [9], 0.0241; in experiment [10] it was -0.32. The composite Z-score in [2] was 0.154 (inactive).

For the molecule `CCN(CC)c1ccc(N2CC=CC34O[C@@H]5/C=C\CCC(C)OC(=O)C5[C@H]3C(=O)N(C(C)CO)[C@@H]4C2=O)cc1` (stereo not given in full), the composite z-score in experiment [1] was -0.739; in experiment [3], -0.24; in experiment [4], -0.148; in experiment [5], 0.42; in experiment [6] it was -0.175; in experiment [7] it was -0.165. The composite z-score was -0.0199 in experiment [8], 0.142 in [9] and -1.09 in experiment [10]. Moreover, the composite Z-score in experiment [2] is 0.451 (inactive).
